This is a sample that favours compounds with a hit; in the whole collection about 10% have one here.
ALDH1A1 block = qHTS Assay for Inhibitors of Aldehyde Dehydrogenase 1 (ALDH1A1); Aldehyde dehydrogenase 1A1 (Homo sapiens), P00352; Potency, µM (top dose mostly 75.3 µM), without a hit: top-dose activity, negative = inhibition, hits mostly inhibitors; 220,000 compounds, 7.3% hits; Purified ALDH1A1, NADH fluorescence, propionaldehyde substrate;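 note: potency is the fitted concentration of half-maximal effect; plate controls were no enzyme wells and a reference inhibitor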
PNC assembly inh = High Content Assay for Compounds that inhibit the Assembly of the Perinucleolar Compartment; PC3M PTB-GFP, PNC prevalence imaging, 16 h; active compounds read low; activity change (PNC), negative = inhibition, % at 10 µM; 140,000 compounds, 3.1% hits;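 active = readout at or below -70, meaning at least 70% loss of cells showing the perinucleolar compartment, a nuclear body marking cancer cells; inconclusive = readout between -30 and a set limit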;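 note: plate controls were DMSO wells for no effect and camptothecin positive control wells for full effect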
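Compounds are pinned in duplicate onto adhered PC3M cells stably expressing GFP-tagged PTB and incubated 16 h at 37 C. Cells are then fixed, nuclei stained with Hoechst, and PNC-positive cells counted.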
Luc counter = Counterscreen for Luciferase (Kinase-Glo TM) Inhibition; Luciferin 4-monooxygenase (Photuris pensylvanica), Q27757; Kinase-Glo luciferase, ATP luminescence, 8 min; 200,000 compounds, 0.28% hits; Potency, µM (series often up to 38.3 µM), without a hit: at the top dose activity change, negative = inhibition, actives largely listed as inhibitors; active = well fitted inhibition curve with a large enough effect; inconclusive = small, poorly fitted or top-dose-only effect; note: potency is the fitted concentration of half-maximal effect; nearly all actives have a fitted effect of over 60% in size
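Light output from Kinase-Glo luciferase with luciferin and 10 uM ATP in 50 mM imidazole pH 7.2, KCl, MgCl2, Tween 20, BSA; compound pin-delivered, 8-min ambient incubation, then luminescence read.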
LMNA splice mod = qHTS Assay for Modulators of Lamin A Splicing; Potency, µM (titrated, usually from 46.1 µM), for inactives: at the highest dose ratio change, negative = inhibition, actives largely listed as inhibitors; 200,000 compounds, 0.01% hits; HeLa LMNA splicing GFP/RFP minigene ratio, 48 h; AID 1487, 2009; active = well fitted inhibition curve with a large enough effect in the signal ratio, with a control signal flat, not every such curve was filed as active; inconclusive = small, poorly fitted or top-dose-only effect, or effect the other way, or a change in a side signal; the % refers to the signal ratio; note: potency is the fitted concentration of half-maximal effect
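S3 HeLa cells stably expressing lamin A-EGFP splicing minigene plus DsRed2, 600 cells/well, 48 h compound exposure at 37C. Laser-scanning cytometry; analysed as GFP (500-530 nm)/RFP (575-640 nm) total intensity ratio; 0.5% DMSO vehicle.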
HPGD inh = qHTS Assay for Inhibitors of HPGD (15-Hydroxyprostaglandin Dehydrogenase); 150,000 compounds, 4.3% hits; purified HPGD, NADH fluorescence kinetic, PGE2 substrate; Potency, µM, without a hit: at the highest dose activity change, negative = inhibition, usual class: inhibitors; AID 894, 2007; note: potency is the fitted concentration of half-maximal effect
Target sequence (P15428 whole entry, looked up): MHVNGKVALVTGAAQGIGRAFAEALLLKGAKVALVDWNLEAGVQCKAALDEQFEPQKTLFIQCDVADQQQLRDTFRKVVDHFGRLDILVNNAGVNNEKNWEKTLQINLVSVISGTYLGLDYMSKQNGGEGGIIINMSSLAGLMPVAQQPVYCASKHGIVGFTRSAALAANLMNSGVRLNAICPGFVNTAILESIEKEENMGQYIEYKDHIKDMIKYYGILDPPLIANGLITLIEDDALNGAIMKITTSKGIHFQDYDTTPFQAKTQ
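20 nM HPGD preincubated 15 min at room temperature with compound in 50 mM Tris-HCl pH 8, 0.01% Tween 20. Started with 1 mM NAD+ and 30 uM prostaglandin E2; NADH fluorescence (360/450 nm) read 5 times over 30-s intervals, last minus first.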
IMPase inh = qHTS Assay for Identifying the Cell-Membrane Permeable IMPase Inhibitors | Inositol monophosphatase 1 (Rattus norvegicus), P97697 | CHO-M1 cells, IP1 accumulation, HTRF TR-FRET ratio | 120,000 tested, under 10 active | inhibition (IP1 accumulation), % at 46.1 µM; active = well fitted curve in the direction sought with a large enough effect in the signal ratio, not every such curve was filed as active; inconclusive = small, poorly fitted or top-dose-only effect, or a change in a side signal; inactive = no such curve, though single readings can be large or run the other way; the % refers to the signal ratio;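 note: cells stimulated with carbachol in lithium chloride buffer; plate controls were DMSO basal wells for no effect and reference inhibitor wells for full effect; higher means more IMPase inhibition seen as more IP1 and lower FRET ratio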
Target sequence (P97697 whole entry, looked up): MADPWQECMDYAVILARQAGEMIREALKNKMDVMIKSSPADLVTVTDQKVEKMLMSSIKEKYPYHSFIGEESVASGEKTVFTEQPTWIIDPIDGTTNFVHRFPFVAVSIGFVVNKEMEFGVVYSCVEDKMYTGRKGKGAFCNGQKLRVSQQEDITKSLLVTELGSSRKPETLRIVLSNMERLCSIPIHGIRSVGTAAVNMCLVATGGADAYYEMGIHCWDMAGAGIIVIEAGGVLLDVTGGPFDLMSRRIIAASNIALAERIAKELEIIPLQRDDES
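Seeded CHO-M1 cells were dosed with compound at up to 46 uM, stimulated with carbachol for 30 min, then lysed in IP-One detection reagents. Higher IP1 lowers the TR-FRET signal.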
* hit, by the source's call; ? = inconclusive; / = no result given; ! = not active in a repeat; [ ] = another dose, or the depositor's remark. Unless noted, calls come from the whole dose curve; as a rule, active = well fitted inhibition curve with a large enough effect (not every such curve was filed as active); inconclusive = small, poorly fitted or top-dose-only effect, or another doubt; inactive = no such curve, though single readings can be large or run the other way. Unless noted, % is set by controls: 0 for no effect and ±100 for the full control effect.

SMILES	ALDH1A1 block	PNC assembly inh	Luc counter	LMNA splice mod	HPGD inh	IMPase inh
Cc1[nH]c2ccccc2c1/C=N/O	-9%	-86*	-5%	17%	13µM*	8
CC1CCCN(C(=O)CCl)C1 (stereo not drawn)	0.63µM*	-116*	1%	?	-6%	/
C[C@@H](C(=O)O)c1ccc(-c2ccccc2)c(F)c1	0%	/	-1%	?	28µM*	1
CCCC1C(C#N)=C(N)Oc2c1c(=O)oc1ccccc21 (stereo not drawn)	3%	-98*	3%	-12%	-5%	0
O=S(=O)(Cl)c1ccccc1	?	/	/	/	-11%	/
O=C1CN=C(c2ccccc2)c2cc([N+](=O)[O-])ccc2N1	1%	/	1%[39.9 µM]	?	25µM*	/
C[C@@H]1O[C@H](OC2[C@@H](O)[C@H](O)C(O)[C@H](O)[C@H]2O)[C@@H](N)C[C@@H]1N=C(N)C(=O)O (stereo partly drawn)	-10%[13.5 µM]	/	-2%[7.66 µM]	/	-1%	/
COc1ccc(N2C(=O)NC(=O)/C(=C\c3ccccc3[N+](=O)[O-])C2=O)cc1	19µM*	/	-1%	14%[46 µM]	/	/
O=C1C2CC=CCC2C(=O)N1SC(Cl)(Cl)Cl (stereo not drawn)	0.4µM*	/	/	?	7.1µM*	/
O=C(c1cc(C(=O)NCc2ccccc2)c(=O)n(Cc2ccccc2)c1)c1cc(Cl)ccc1O	?	?	3%	?	16µM*	/
c1ccc(OP(Oc2ccccc2)Oc2ccccc2)cc1	-16%	/	/	/	0%	/
Cc1ccc(S(=O)(=O)NC(CC(=O)N2CCC3(CC2)OCCO3)c2ccco2)cc1 (stereo not drawn)	13µM*	-8	2%	-3%	-2%	-3[1.84 µM]
Nc1ccccc1C(=O)O	?	/	/	20%	-20%	/
C=CCn1c(O)c(C(C)=Nc2ccc(C(=O)OCC)cc2)c(=O)[nH]c1=O	32µM*	17	4%	12%	-28%	17
ClCc1ccccc1	-3%	/	/	/	-6%	/
COP(=O)(OC)c1nc(-c2cccc3ccccc23)oc1NCCc1ccccc1	?	-91*	-1%	?	?	/
Cc1cc(OC(=O)CCCNC(=O)OC(C)(C)C)c2c3c(c(=O)oc2c1)CCC3	?	-10	7%	14%	-12%	4
COc1cc(C2SCC(=O)Nc3c2c(C)nn3-c2ccccc2)cc(OC)c1OC (stereo not drawn)	2%	43	-3%	-10%	-18%	0
Nc1ccccc1C(=O)OCC(=O)N1CCc2ccccc21	?	-24	-9%	-2%	?	0
Cn1cnc([N+](=O)[O-])c1Sc1ccc([N+](=O)[O-])cc1	7.9µM*	/	1%	/	/	/
Cc1cc(C=O)c(C)n1C1CCCCC1	22µM*	-9	1%	-2%	-7%	1
C=CCN1C(=O)NC(=O)/C(=C/c2ccoc2)C1=O	?	43	5%	?	25µM*	/
C[C@H]1C[C@H](C)C(=O)[C@@H]([C@H](O)CC2CC(=O)NC(=O)C2)C1	0%	/	4%	/	-8%	-3
COc1ccc2c(c1)[C@@]13CCCCC1[C@@H](C2)N(C)CC3 (stereo partly drawn)	-2%	/	4%	/	-2%	/
CC(=O)OC1C[C@]2(C)C(C(C)=O)CCC2C2CCC3=CC(=O)CC[C@@]3(C)C12 (stereo partly drawn)	?	/	-4%	/	0%	/
SMILES	ALDH1A1 block	PNC assembly inh	Luc counter	LMNA splice mod	HPGD inh	IMPase inh
CN(C)C(=S)SC(=S)N(C)C	3.5µM*	/	3%[39.9 µM]	?	-20%	/
O=Cc1cn(Cc2ccc([N+](=O)[O-])cc2)c2ccccc12	2.2µM*	-16	2%	?	-17%	/
O=C1/C(=C/c2cccnc2)SC(=NCc2ccccc2)N1Cc1ccccc1	0.56µM*	/	-2%	?	/	/
Cc1ccc([N+](=O)[O-])cc1C	?	/	/	/	-8%	/
C#CCN1C(C)=C(C(=O)CCO)[C@@H](c2cccc(-n3oo3)c2)C(C(=O)OC)=C1C	0%	/	2%	/	-30%	13
CN[C@@H](Cc1c[nH]c2ccccc12)C(=O)O	-5%	/	0%	/	-12%	-1
[N-]=[N+]=[N-]	18µM*	/	/	/	-10%	/
N#CS.N=C=S.N=C=S.[Cu].[NH2-].[NH2-].[NH2-].[NH2-].c1ccc2ncccc2c1	3.5µM*	/	-2%[7.66 µM]	/	-3%	/
CC1C(=O)OC2C1CC[C@@]1(C)C=CC(=O)[C@@]3(C)O[C@@]213 (stereo partly drawn)	4%	/	0%	/	3%	/
CN(C)CCN(C)CCc1ccc(Cl)c(Cl)c1	-11%	/	1%	/	-6%	4
O=C(Cl)OCc1ccccc1	?	/	/	/	-7%	/
CCCCC/C=C\C/C=C\C/C=C\C/C=C\CCCC(=O)OC(CO)CO	22µM*!	/	-1%[39.9 µM]	/	28µM*!	/
C[C@]12N[C@@H](Cc3ccccc31)c1ccccc12	-2%	/	0%	-3%	-1%	-1
CCCCOC(=O)COc1cc(C)cc2oc(=O)c3c(c12)CCC3	10µM*	-8	-1%	0%	-22%	3
CCCCn1c(O)c(C(CC)=NCCN2CCOCC2)c(=O)[nH]c1=O	?	0	-4%	9%	-13%	6
COc1ccc(NC(=O)c2cc([N+](=O)[O-])ccc2N2CCNCC2)cc1	8.9µM*	/	-1%	-3%[46 µM]	/	/
CCN(CCNc1ccc([N+](=O)[O-])c2cccnc12)S(=O)(=O)c1ccc(Cl)cc1	2.8µM*	-2	-1%	6%	-11%	2
C=CC(N)=O	25%	/	/	/	-3%	/
C=CCOC(=O)COc1cc(C)cc2oc(=O)c3c(c12)CCC3	?	-19	13%	4%	?	12
